Test results: PubChem BioAssay (Tox21)
Results filed as inconclusive are left out. Activity calls are given as the source filed them. Unless noted, calls follow the shape of the dose curve; as a rule, active = well fitted curve in the direction sought with a large enough effect in the repeat runs; inconclusive = weak or mixed curves; inactive = no such curve, though single readings can be large; an effect the other way counts as inactive or inconclusive.

Legend:
[1] = qHTS assay to identify small molecule antagonists of the sonic hedgehog signaling (Shh) pathway (AID 1259369; calls by dose curve; also: nearly all actives have a fitted effect of over 45% in size)
Procedure, shortened: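 3T3Gli1-Luc, conditioned-medium-stimulated, 24hr cpd, 37C/5% CO2; Gli1-driven firefly Luc luminescence after 30min RT with luciferase reagent. Cells plated 4hr before cpd.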

[2] = biological target: Estrogen receptor beta (Homo sapiens) (UniProt Q92731); assay: qHTS assay to identify small molecule agonists of the estrogen receptor beta (ER-beta) signaling pathway (AID 1259377; active = well fitted activation curve with a large enough effect in the signal ratio in the repeat runs, not every such curve was filed as active; the % refers to the signal ratio)
Sequence of Estrogen receptor beta (Homo sapiens) (Q92731 whole entry, looked up): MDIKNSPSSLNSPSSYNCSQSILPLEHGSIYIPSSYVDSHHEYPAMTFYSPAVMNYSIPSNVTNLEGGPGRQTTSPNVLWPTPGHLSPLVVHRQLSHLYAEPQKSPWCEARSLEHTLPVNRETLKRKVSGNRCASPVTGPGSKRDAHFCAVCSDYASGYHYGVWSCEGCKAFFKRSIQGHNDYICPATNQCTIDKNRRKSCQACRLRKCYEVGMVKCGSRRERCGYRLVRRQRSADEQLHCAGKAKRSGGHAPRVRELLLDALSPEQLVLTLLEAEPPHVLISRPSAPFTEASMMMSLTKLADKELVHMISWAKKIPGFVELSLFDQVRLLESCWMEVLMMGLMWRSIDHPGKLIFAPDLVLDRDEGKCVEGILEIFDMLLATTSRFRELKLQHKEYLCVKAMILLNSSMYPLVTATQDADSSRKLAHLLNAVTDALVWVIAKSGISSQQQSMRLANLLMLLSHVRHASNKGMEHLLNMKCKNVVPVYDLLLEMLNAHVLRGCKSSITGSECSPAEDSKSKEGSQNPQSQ
Procedure, shortened: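 HEK293T ER-beta-UAS-bla; 2% charcoal-stripped FBS; cells pre-incubated 6 hr, compound 16 hr, 37C/5% CO2; LiveBLAzer B/G FRET substrate 2 h RT; fluorescence intensity read.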

[3] = biological target: Estrogen receptor beta (Homo sapiens) (UniProt Q92731); assay: qHTS assay to identify small molecule antagonists of the estrogen receptor beta (ER-beta) signaling pathway (AID 1259378; active = well fitted inhibition curve with a large enough effect in the signal ratio in the repeat runs, not every such curve was filed as active; the % refers to the signal ratio)
Procedure, shortened: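 Antagonist mode: compounds added to beta-lactamase reporter HEK293T ER-beta-UAS cells stimulated with E2 (1nM final), 16 hr at 37C. LiveBLAzer B/G FRET substrate, 2 hours room temperature, fluorescence read-out.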

[4] = qHTS assay to identify small molecule agonists of the androgen receptor (AR) signaling pathway in the presence of an antagonist - cell viability counter screen (AID 1259379);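 also: MDA-kb2 human breast cancer cells carrying an MMTV luciferase reporter; series mostly up to about 92 µM; nearly all actives have a fitted effect of over 25% in size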
Procedure, shortened: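 Cells: MDA-kb2 (MMTV-luc, AR and GR elements), 3,000/well, 5 hr settle. Added: nilutamide 3.0uM final, then compounds (15 conc.). Incubation: 16 hr, 37C, no CO2. Read-out: CellTiter-Fluor, 1 hr, fluorescence.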

[5] = qHTS assay to identify small molecule agonists of the estrogen receptor beta (ER-beta) signaling pathway - cell viability counter screen (AID 1259380); also: nearly all actives have a fitted effect of over 30% in size
Procedure, shortened: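 HEK293T ER-beta-UAS-bla; 2% CS-FBS; 6 hr pre-plate, 16 hr cpd at 37C/5% CO2; LiveBLAzer read first, then CellTiter-Glo 30 min RT, luminescence.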

[6] = qHTS assay to identify small molecule antagonists of the estrogen receptor beta (ER-beta) signaling pathway - cell viability counter screen (AID 1259382);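 also: HEK293T cells carrying ER-beta-UAS-bla reporter stimulated with estradiol; series mostly up to about 92 µM; nearly all actives have a fitted effect of over 55% in size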
Procedure, shortened: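 Cells: ER-beta-UAS-bla HEK293T, 2,000/well, 2% CS-FBS, 6 hr settle. Cpd + E2 (1nM final), 16 hr, 37C/5% CO2. Bla FRET substrate 2 hr RT, then CellTiter-Glo 30 min RT, luminescence.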

[7] = biological target: Estrogen receptor (Homo sapiens) (UniProt P03372); assay: qHTS assay to identify small molecule agonists of the estrogen receptor alpha (ER-alpha) signaling pathway in the presence of an antagonist (AID 1259383; calls by dose curve; also: top concentration of the series differs between compounds; nearly all actives have a fitted effect of over 15% in size)
Sequence of Estrogen receptor (Homo sapiens) (P03372 whole entry, looked up): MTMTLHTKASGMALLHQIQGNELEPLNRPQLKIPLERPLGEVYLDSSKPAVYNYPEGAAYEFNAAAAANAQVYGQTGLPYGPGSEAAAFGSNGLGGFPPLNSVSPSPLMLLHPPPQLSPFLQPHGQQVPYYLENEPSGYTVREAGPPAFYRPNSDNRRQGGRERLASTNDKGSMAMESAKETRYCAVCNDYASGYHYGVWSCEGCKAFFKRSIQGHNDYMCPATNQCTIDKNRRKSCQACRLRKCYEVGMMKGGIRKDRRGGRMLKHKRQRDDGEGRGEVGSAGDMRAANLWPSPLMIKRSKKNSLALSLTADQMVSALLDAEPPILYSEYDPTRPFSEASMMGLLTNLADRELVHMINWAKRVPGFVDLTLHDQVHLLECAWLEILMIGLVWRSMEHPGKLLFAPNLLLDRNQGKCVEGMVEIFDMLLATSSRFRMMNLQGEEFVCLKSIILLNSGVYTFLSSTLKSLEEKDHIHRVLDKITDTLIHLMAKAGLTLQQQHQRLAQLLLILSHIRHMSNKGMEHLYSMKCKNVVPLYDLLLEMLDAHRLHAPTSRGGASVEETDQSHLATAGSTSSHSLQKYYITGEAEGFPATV
Procedure, shortened: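 VM7Luc4E2, endog. ER-alpha + 4×ERE-luc; charcoal-stripped FBS, phenol red-free, 5 d; 24hr plating; +10.0nM ICI-182,780 (final); cpds 15 conc, 22hr, 37C/5% CO2; ONE-Glo luminescence.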

[8] = qHTS assay to identify small molecule agonists or antagonists of the thyroid stimulating hormone receptor (TSHR) signaling pathway - wild type cell line counter screen (AID 1259384; calls by dose curve)
Procedure, shortened: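 Counter screen in untransfected Hek293: compounds (15-point titration, triplicate) plus phosphodiesterase inhibitor Ro20-1724 added after 18 h plating; 30 min RT. Intracellular cAMP via competitive d2/cryptate immunoassay, 1 h incubation.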

[9] = biological target: Thyrotropin receptor (Homo sapiens) (UniProt P16473); assay: qHTS assay to identify small molecule antagonists of the thyroid stimulating hormone receptor (TSHR) signaling pathway (AID 1259385; calls by dose curve; also: nearly all actives have a fitted effect of over 20% in size)
Sequence of Thyrotropin receptor (Homo sapiens) (P16473 whole entry, looked up): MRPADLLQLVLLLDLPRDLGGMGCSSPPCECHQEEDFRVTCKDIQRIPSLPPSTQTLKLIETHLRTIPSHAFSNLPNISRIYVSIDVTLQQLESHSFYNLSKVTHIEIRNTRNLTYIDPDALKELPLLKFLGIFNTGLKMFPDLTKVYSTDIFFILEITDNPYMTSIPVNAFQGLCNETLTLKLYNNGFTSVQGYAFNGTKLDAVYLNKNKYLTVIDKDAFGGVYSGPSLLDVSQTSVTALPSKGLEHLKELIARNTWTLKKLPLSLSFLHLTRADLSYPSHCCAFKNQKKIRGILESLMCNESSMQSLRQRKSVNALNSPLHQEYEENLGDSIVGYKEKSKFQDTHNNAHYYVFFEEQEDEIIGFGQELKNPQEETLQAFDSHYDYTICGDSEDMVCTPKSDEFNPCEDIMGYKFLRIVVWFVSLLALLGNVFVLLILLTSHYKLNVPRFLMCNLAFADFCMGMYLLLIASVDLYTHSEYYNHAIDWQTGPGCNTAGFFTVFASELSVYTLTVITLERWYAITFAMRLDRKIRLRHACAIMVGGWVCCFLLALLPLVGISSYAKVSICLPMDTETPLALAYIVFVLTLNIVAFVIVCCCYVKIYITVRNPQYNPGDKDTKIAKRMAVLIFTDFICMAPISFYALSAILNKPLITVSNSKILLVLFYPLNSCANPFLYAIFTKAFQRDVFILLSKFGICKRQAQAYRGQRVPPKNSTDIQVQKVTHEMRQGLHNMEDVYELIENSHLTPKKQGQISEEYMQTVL
Procedure, shortened: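 Antagonist mode: compound-treated TSHR-expressing HEK293 cells were stimulated with 1.5 ng/mL TSH (final) in presence of Ro20-1724 for 30 min at RT. HTRF cAMP detection after 1 h; each compound tested at 15 concentrations, triplicate.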

[10] = qHTS assay to identify small molecule agonists of the estrogen receptor alpha (ER-alpha) signaling pathway in the presence of an antagonist - cell viability counter screen (AID 1259386);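 also: series mostly up to about 92 µM; cells exposed to compounds for 22 h at 37 °C before the viability read; nearly all actives have a fitted effect of over 30% in size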
Procedure, shortened: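 VM7Luc4E2, stripped-serum pre-culture 5 d; 24hr plating; +ICI-182,780 10.0nM final; cpds 15 conc, 22hr, 37C/5% CO2; CellTiter-Fluor added at 21hr, fluorescence 1hr later.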

[11] = biological target: Progesterone receptor (Homo sapiens) (UniProt P06401); assay: qHTS assay to identify small molecule agonists of the progesterone receptor (PR) signaling pathway (AID 1346784; calls by dose curve; also: nearly all actives have a fitted effect of over 30% in size)
Sequence of Progesterone receptor (Homo sapiens) (P06401 whole entry, looked up): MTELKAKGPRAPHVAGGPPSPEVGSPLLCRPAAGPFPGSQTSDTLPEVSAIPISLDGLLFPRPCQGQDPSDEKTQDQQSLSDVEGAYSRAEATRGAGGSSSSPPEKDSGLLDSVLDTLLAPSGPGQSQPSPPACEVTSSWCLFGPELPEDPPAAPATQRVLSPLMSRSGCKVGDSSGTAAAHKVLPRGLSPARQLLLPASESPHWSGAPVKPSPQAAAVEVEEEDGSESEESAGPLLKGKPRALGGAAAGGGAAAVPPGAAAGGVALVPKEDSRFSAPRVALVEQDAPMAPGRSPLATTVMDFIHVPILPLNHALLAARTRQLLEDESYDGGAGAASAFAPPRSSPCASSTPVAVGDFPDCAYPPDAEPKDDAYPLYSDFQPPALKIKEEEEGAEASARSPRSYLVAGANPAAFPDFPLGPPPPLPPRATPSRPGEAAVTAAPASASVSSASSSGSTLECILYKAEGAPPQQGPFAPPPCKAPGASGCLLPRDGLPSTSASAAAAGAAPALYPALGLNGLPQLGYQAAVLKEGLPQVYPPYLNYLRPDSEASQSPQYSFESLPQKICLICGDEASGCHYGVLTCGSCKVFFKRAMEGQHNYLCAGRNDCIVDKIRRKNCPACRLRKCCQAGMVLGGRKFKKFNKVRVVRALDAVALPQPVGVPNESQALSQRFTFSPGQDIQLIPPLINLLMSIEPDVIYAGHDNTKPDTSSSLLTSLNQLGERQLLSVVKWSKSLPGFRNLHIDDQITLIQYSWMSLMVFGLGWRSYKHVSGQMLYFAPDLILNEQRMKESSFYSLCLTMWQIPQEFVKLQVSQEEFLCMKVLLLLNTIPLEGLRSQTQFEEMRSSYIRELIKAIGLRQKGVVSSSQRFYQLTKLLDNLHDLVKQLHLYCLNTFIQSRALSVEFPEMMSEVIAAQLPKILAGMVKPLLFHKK
Procedure, shortened: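 Beta-lactamase reporter read-out: after 16 hr compound treatment at 37C and a further 2 hr at room temperature with LiveBLAzer B/G FRET substrate, fluorescence was measured in PR-UAS-bla HEK 293T cells grown in 2% charcoal-stripped serum.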

[12] = qHTS assay to identify small molecule antagonists of the progesterone receptor (PR) signaling pathway - cell viability counter screen (AID 1346798);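 also: HEK293T PR-UAS-bla cells stimulated with the agonist R5020; series mostly up to about 92 µM; nearly all actives have a fitted effect of over 50% in size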
Procedure, shortened: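 HEK293T PR-UAS-bla, 2% charcoal-stripped FBS; 4 hr pre-plate; cpd + R5020, 16 h 37C; LiveBLAzer read first; then CellTiter-Glo 30 min RT, luminescence.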

[13] = qHTS assay to identify small molecule agonists of the progesterone receptor (PR) signaling pathway - cell viability counter screen (AID 1346799; calls by dose curve; also: nearly all actives have a fitted effect of over 45% in size)
Procedure, shortened: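 Luminescence from CellTiter-Glo, added after the beta-lactamase FRET read in the same wells, gave cytotoxicity in PR-UAS-bla HEK293T cells treated with compounds for 16 hr at 37C.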

[14] = qHTS assay to identify small molecule antagonists of the TGF-beta/Smad signaling pathway - cell viability counter screen (AID 1346824); also: nearly all actives have a fitted effect of over 50% in size
Procedure, shortened: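 Cytotoxicity counter-screen run in the same wells as the beta-lactamase Smad reporter read: CellTiter-Glo luminescence after 30 min at room temperature. HEK 293T SBE-bla cells had 5 hr compound exposure at 37 C with TGF-beta1 (0.25 ng/mL stock).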

[15] = qHTS assay to identify small molecule agonists of the TGF-beta/Smad signaling pathway - cell viability counter screen (AID 1346829); also: top concentration of the series differs between compounds; nearly all actives have a fitted effect of over 45% in size
Procedure, shortened: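 Cytotoxicity counter screen: CellTiter-Glo luminescence (30 min, room temperature) measured in the SBE-bla HEK 293T reporter wells after 5 hr compound treatment at 37 C and the 2 hr substrate step.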

[16] = qHTS assay to identify small molecule agonists of the TGF-beta/Smad signaling pathway (AID 1346859; active = well fitted activation curve with a large enough effect in the signal ratio in the repeat runs, not every such curve was filed as active; the % refers to the signal ratio; also: series mostly up to about 77 µM)
Procedure, shortened: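 SBE-bla HEK 293T, 4,000 cells/well, plated o/n; cpd in DMSO, 5 hr, 37 C/5% CO2; B/G FRET substrate 2 hr RT; ex 405, em 460/530 nm.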

[17] = biological target: Thyrotropin-releasing hormone receptor (Homo sapiens) (UniProt P34981); assay: qHTS assay to identify small molecule antagonists of the thyrotropin-releasing hormone receptor (TRHR) signaling pathway (AID 1346877; active = well fitted inhibition curve with a large enough effect in the repeat runs, not every such curve was filed as active; also: series mostly up to about 51 µM)
Sequence of Thyrotropin-releasing hormone receptor (Homo sapiens) (P34981 whole entry, looked up): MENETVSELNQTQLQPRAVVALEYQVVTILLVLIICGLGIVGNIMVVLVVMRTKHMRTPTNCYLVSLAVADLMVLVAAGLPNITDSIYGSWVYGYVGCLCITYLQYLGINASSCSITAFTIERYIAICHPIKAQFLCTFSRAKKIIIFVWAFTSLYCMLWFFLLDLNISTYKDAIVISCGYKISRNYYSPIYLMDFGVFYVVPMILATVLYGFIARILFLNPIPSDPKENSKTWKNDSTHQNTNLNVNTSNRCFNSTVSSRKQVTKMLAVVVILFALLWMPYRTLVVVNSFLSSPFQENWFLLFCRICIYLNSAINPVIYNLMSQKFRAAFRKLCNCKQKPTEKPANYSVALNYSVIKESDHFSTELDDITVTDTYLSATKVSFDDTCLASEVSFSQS
Procedure, shortened: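 Intracellular calcium fluorescence, read kinetically every second over 3 min, reports TRH-evoked signalling in HEK293 cells carrying TRHR. Test compounds were added 5 min ahead of a 1 nM TRH challenge.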

[18] = biological target: Progesterone receptor (Homo sapiens) (UniProt P06401); assay: qHTS assay to identify small molecule antagonists of the progesterone receptor (PR) signaling pathway (AID 1346795; active = well fitted inhibition curve with a large enough effect in the signal ratio in the repeat runs, not every such curve was filed as active; the % refers to the signal ratio)
Procedure, shortened: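 Read-out is fluorescence from the LiveBLAzer B/G FRET substrate, cleaved by a UAS-controlled beta-lactamase in PR-UAS-bla HEK293T cells after 16 hr exposure to compound plus 1 nM promegestone (final), followed by 2 hr at room temperature.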

[19] = biological target: Thyrotropin-releasing hormone receptor (Homo sapiens) (UniProt P34981); assay: qHTS assay to identify small molecule agonists of the thyrotropin-releasing hormone receptor (TRHR) signaling pathway (AID 1346891; calls by dose curve; also: series mostly up to about 58 µM)
Procedure, shortened: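 Intracellular calcium rise, read as fluorescence every second for 3 min, served as the agonist signal in dye-loaded HEK293 cells expressing TRHR; each compound ran at 15 concentrations in triplicate.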

[20] = biological target: Androgen receptor (Homo sapiens) (UniProt P10275); assay: qHTS assay to identify small molecule agonists of the androgen receptor (AR) signaling pathway in the presence of an antagonist (AID 1259381; calls by dose curve; also: nearly all actives have a fitted effect of over 15% in size)
Sequence of Androgen receptor (Homo sapiens) (P10275 whole entry, looked up): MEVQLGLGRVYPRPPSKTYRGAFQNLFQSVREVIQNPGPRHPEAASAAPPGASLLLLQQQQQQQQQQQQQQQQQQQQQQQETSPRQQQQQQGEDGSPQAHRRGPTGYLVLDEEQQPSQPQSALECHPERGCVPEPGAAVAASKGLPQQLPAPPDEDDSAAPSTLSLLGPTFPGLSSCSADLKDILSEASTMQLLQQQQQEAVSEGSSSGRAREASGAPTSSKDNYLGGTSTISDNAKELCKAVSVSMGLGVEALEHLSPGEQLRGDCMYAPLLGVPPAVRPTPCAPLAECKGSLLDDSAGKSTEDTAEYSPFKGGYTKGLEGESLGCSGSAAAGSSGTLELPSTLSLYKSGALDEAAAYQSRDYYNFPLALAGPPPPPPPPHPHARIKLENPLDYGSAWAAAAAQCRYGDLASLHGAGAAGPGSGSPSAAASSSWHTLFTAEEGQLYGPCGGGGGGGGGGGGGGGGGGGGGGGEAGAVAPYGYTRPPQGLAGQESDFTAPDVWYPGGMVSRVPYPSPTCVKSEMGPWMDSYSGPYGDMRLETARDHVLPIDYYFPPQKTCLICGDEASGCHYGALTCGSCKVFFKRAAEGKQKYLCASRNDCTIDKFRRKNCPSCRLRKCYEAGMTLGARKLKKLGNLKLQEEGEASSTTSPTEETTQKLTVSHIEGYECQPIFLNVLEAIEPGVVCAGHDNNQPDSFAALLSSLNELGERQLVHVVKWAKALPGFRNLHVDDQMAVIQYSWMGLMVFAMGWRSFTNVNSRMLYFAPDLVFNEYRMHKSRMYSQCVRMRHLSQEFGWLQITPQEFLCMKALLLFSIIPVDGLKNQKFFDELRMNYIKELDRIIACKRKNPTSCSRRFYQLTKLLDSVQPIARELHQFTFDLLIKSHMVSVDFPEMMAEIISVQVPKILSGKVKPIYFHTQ
Procedure, shortened: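 MDA-kb2 cells, 3,000/well, rested 5hr at 37C/0% CO2 → nilutamide 3.0uM final or buffer → compounds, 15 conc. → 16hr at 37C → ONE-Glo, 30min RT → luminescence.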
% is scaled to controls: 0 for no effect and ±100 for the full control effect.

CCOc1ccc(OCC)c(Cl)c1
inactive: Potency [1] | outcome [2] | Potency [3] | Potency [4] | Potency [5] | outcome [6] | Potency [7] | outcome [8] | Potency [9] | Potency [10] | Potency [11] | Potency [12] | Potency [13] | outcome [14] | outcome [15] | outcome [16] | outcome [17]

CCCCC1CCC(=O)O1 (stereo not drawn)
inactive: Potency [1] | outcome [2] | Potency [3] | Potency [4] | Potency [5] | outcome [6] | Potency [7] | outcome [8] | Potency [9] | Potency [10] | Potency [11] | Potency [18] | Potency [12] | Potency [13] | outcome [14] | outcome [15] | outcome [16] | outcome [17] | Potency [19]

NCCC(O)(P(=O)(O)O)P(=O)(O)O
inactive: Potency [1] | outcome [2] | Potency [3] | Potency [4] | Potency [5] | outcome [6] | outcome [8] | Potency [9] | Potency [10] | Potency [11] | Potency [18] | Potency [12] | Potency [13] | outcome [14] | outcome [15] | outcome [16]

CNCCC(Oc1ccccc1OC)c1ccccc1 (stereo not drawn)
inactive: Potency [1] | outcome [2] | Potency [3] | Potency [4] | Potency [5] | outcome [6] | Potency [7] | outcome [8] | Potency [9] | Potency [10] | Potency [11] | Potency [12] | outcome [14] | outcome [15] | outcome [16] | outcome [17] | Potency [19]

CO[C@@]1(NC(=O)CSCC#N)C(=O)N2C(C(=O)O)=C(CSc3nnnn3C)CS[C@@H]21
inactive: Potency [1] | outcome [2] | Potency [3] | Potency [4] | Potency [5] | outcome [6] | Potency [7] | Potency [10] | Potency [18] | Potency [13] | outcome [14] | outcome [15] | outcome [16] | outcome [17] | Potency [19]

C[C@@H]1CN(c2c(F)c(N)c3c(=O)c(C(=O)O)cn(C4CC4)c3c2F)C[C@H](C)N1
inactive: activity change, negative = inhibition [1] 23.6% [at 19 µM] | activation [2] 3.1% [at 19 µM] | activity, negative = inhibition [3] 17% [at 19 µM] | activity change, negative = cytotoxicity [4] 2.69% [at 19 µM] | activity change, negative = cytotoxicity [5] 6.77% [at 19 µM] | activity change, negative = cytotoxicity [6] 5.91% [at 19 µM] | activation [7] 0.0574% [at 19 µM] | cAMP activity change [8] 4.73% [at 18.9 µM] | activity change, negative = inhibition [9] -0.774% [at 19 µM] | activity change, negative = cytotoxicity [10] 1.7% [at 19 µM] | activation [11] 3.14% [at 19 µM] | activity change, negative = inhibition [18] 8.12% [at 18.9 µM] | activity change, negative = cytotoxicity [13] 4.97% [at 19 µM] | viability change, negative = cytotoxic [14] 4.43% [at 15.8 µM] | activity change, negative = cytotoxicity [15] -11.5% [at 15.8 µM] | activation [16] 1.17% [at 15.8 µM] | activity, negative = inhibition [17] 0.314% [at 10.5 µM]

CCOC(=O)c1cc(=O)c2c(OCC(COc3cccc4oc(C(=O)OCC)cc(=O)c34)OC(=O)[C@@H](N)CCCCN)cccc2o1
inactive: Potency [1] | outcome [2] | Potency [3] | Potency [4] | Potency [5] | Potency [20] | outcome [6] | Potency [7] | outcome [8] | Potency [9] | Potency [10] | Potency [11] | Potency [18] | Potency [13] | outcome [14] | outcome [15] | outcome [16]
